# Laboratory results reported in publication PMC8384837, “Expanding the binding specificity for RNA recognition by a PUF domain”.
# Positions count from the first letter of the chain named.
# How the values were obtained:
# Assay in all cases: yeast three-hybrid, YBZ-1, SC-Leu-His + 0.5 mM 3-AT, 4 days
# Details in all cases: tags: N-Gal4 AD-HA kept; label: inside an RPR1-promoter hybrid RNA with tandem MS2 sites; ssRNA
# PUM1 PUF domain R5-KDR = PUM1 PUF domain R5-KDR (Homo sapiens, UniProt Q14671 828-1176, C1007K;R1008D;Q1011R)
# Summary of the method: (§1)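 Pumilio-1 PUF domain libraries, randomized (NNK) at the three base-contacting residues of each repeat, were co-expressed with matching RNA elements from a centromeric plasmid in strain YBZ-1 (LexA–MS2 coat fusion, HIS3 reporter). Transformants were plated on SC-Leu (input) and SC-Leu-His + 0.5 mM 3-AT (selection) for four days, and repeat regions were PCR-amplified and Illumina-sequenced. The interaction score is the log2 change in variant frequency from input to selection, with pseudocount 1 where absent.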
# PUM1 PUF domain R5-KRL = PUM1 PUF domain R5-KRL (Homo sapiens, UniProt Q14671 828-1176, C1007K;Q1011L)
# Summary of the method: as §1
# PUM1 PUF domain R3-DYA = PUM1 PUF domain R3-DYA (Homo sapiens, UniProt Q14671 828-1176, C935D;R936Y;Q939A)
# Summary of the method: as §1
# PUM1 PUF domain R8-RFQ = PUM1 PUF domain R8-RFQ (Homo sapiens, UniProt Q14671 828-1176, N1122R;Y1123F)
# Summary of the method: as §1
# PUM1 PUF domain R4-PYV = PUM1 PUF domain R4-PYV (Homo sapiens, UniProt Q14671 828-1176, N971P;H972Y;Q975V)
# Summary of the method: as §1
# PUM1 PUF domain R6-DFQ = molecular target: T1, PUM1 PUF domain R6-DFQ (Homo sapiens, UniProt Q14671 828-1176, N1043D;Y1044F)
# T1 sequence: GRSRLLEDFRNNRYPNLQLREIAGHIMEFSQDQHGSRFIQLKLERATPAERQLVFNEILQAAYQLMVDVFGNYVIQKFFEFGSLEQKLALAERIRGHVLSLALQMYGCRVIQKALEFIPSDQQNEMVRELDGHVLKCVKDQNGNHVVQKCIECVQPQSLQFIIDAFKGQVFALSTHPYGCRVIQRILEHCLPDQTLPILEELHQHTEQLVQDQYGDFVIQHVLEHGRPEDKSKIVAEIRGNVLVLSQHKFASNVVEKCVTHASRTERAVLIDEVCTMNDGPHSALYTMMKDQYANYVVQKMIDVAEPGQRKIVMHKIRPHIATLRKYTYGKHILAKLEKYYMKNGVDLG
# Summary of the method: as §1
# PUM1 PUF domain R6-VYC = molecular target: T2, PUM1 PUF domain R6-VYC (Homo sapiens, UniProt Q14671 828-1176, N1043V;Q1047C)
# T2 sequence: T1 sequence with D216V, F217Y, Q220C
# Summary of the method: as §1
# PUM1 PUF domain R4-EHF = PUM1 PUF domain R4-EHF (Homo sapiens, UniProt Q14671 828-1176, N971E;Q975F)
# Summary of the method: as §1
sequence,measurement,setting,value
GGCUAGAACUAGUGGAUCCCCCGGCGCCCGGCGGCUCGAGCCCGGGUAAGUGUUAAUAGUCUGCAUGCCGCCGGGCGCCAUGCCUGCAGGUCGACUCUAGAAAACAUG,binding signal,PUM1 PUF domain R5-KDR,2.77 log2 enrichment (interaction score)
same,binding signal,PUM1 PUF domain R5-KRL,3 log2 enrichment (interaction score)
GGCUAGAACUAGUGGAUCCCCCGGCGCCCGGCGGCUCGAGCCCGGGUAAGUGUAAGUAGUCUGCAUGCCGCCGGGCGCCAUGCCUGCAGGUCGACUCUAGAAAACAUG,binding signal,PUM1 PUF domain R3-DYA,1.16 log2 enrichment (interaction score)
GGCUAGAACUAGUGGAUCCCCCGGCGCCCGGCGGCUCGAGCCCGGGUAAGUGUGAAUAGUCUGCAUGCCGCCGGGCGCCAUGCCUGCAGGUCGACUCUAGAAAACAUG,binding signal,PUM1 PUF domain R5-KRL,0.47 log2 enrichment (interaction score)
GGCUAGAACUAGUGGAUCCCCCGGCGCCCGGCGGCUCGAGCCCGGGUAAGUGUAAAUAGUCUGCAUGCCGCCGGGCGCCAUGCCUGCAGGUCGACUCUAGAAAACAUG,binding signal,PUM1 PUF domain R8-RFQ,2.11 log2 enrichment (interaction score)
same,binding signal,PUM1 PUF domain R3-DYA,5.02 log2 enrichment (interaction score)
same,binding signal,PUM1 PUF domain R4-PYV,5.22 log2 enrichment (interaction score)
same,binding signal,PUM1 PUF domain R5-KRL,1.09 log2 enrichment (interaction score)
same,binding signal,PUM1 PUF domain R6-DFQ,8.15 log2 enrichment (interaction score)
GGCUAGAACUAGUGGAUCCCCCGGCGCCCGGCGGCUCGAGCCCGGGUAAGUGUACAUAGUCUGCAUGCCGCCGGGCGCCAUGCCUGCAGGUCGACUCUAGAAAACAUG,binding signal,PUM1 PUF domain R4-PYV,6.43 log2 enrichment (interaction score)
GGCUAGAACUAGUGGAUCCCCCGGCGCCCGGCGGCUCGAGCCCGGGUAAGUGAAAAUAGUCUGCAUGCCGCCGGGCGCCAUGCCUGCAGGUCGACUCUAGAAAACAUG,binding signal,PUM1 PUF domain R6-VYC,6.26 log2 enrichment (interaction score)
GGCUAGAACUAGUGGAUCCCCCGGCGCCCGGCGGCUCGAGCCCGGGUAAGUGUAUAUAGUCUGCAUGCCGCCGGGCGCCAUGCCUGCAGGUCGACUCUAGAAAACAUG,binding signal,PUM1 PUF domain R4-PYV,7.86 log2 enrichment (interaction score)
same,binding signal,PUM1 PUF domain R4-EHF,5.95 log2 enrichment (interaction score)
GGCUAGAACUAGUGGAUCCCCCGGCGCCCGGCGGCUCGAGCCCGGGUAAGGGUAAAUAGUCUGCAUGCCGCCGGGCGCCAUGCCUGCAGGUCGACUCUAGAAAACAUG,binding signal,PUM1 PUF domain R8-RFQ,2.44 log2 enrichment (interaction score)
